Several values for one entry are separate records, joined by “and”; a condition that tells them apart may be missing. Equal entries are not always repeated. Out of some 220,000 compounds screened, about 8,200 (3.7%) were called active.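 Rule for the calls: active = compounds that reduced the stress-induced luciferase reporter signal by more than about 70% of percent inhibition (limit read from the data); inactive = the rest.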 The list comes from a sample in which actives are over-represented; it also holds similar structures and randomly drawn compounds.
Assay: blockers of ER-stress CHOP reporter expression – cell-based, unfolded protein response, luciferase reporter, primary screen (AID 2732);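 note: 0% = tunicamycin plus vehicle and 100% = wells without tunicamycin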
Conditions: CHO-K1 CHOP-promoter luciferase, tunicamycin-induced, 15-18 h; at 10 µM; hits give high values
In the case of `CNC1(c2nnnn2-c2c(C)cccc2C)CCOC(C)(C)C1` (configuration not stated), the inhibition is reported as 1.67% (inactive). For `O=C(NCc1ccccc1)c1ccc(CNc2c(N3CCCC3)c(=O)c2=O)cc1`, the inhibition was 3.8% (inactive). With `CSCC[C@H](NC(=O)CCCn1nnc2ccccc2c1=O)C(=O)O` the inhibition was 4.06% (inactive). In the case of `COCCN(CCOC)S(=O)(=O)c1ccc(C(=O)Nc2nc3c(s2)CCc2ccccc2-3)cc1`, the inhibition is reported as 82.3% (active). For `c1ccc(-n2cccc2)c(N2CCCCC2)c1`, the inhibition was -6% (inactive). In the case of `CCOc1cc(/C=C(\C#N)c2nc(-c3cccs3)c(NC(C)=O)s2)ccc1O`, the inhibition is reported as -1.5% (inactive). With `Cc1ccc(NC(=O)Nc2ccccc2)c(Br)c1` the inhibition was 38.2% (inactive). With `CS(=O)(=O)c1sc(C(=O)NC(=S)Nc2ccc(OC(F)(F)F)cc2)c2c1C=CCC2` the inhibition was -21.9% (inactive). For `O=C(NC1CC1)c1ccc(-c2ccccc2)cc1`, the inhibition was -3.76% (inactive). In the case of `Cc1ccc(OCC(O)CN2CCN(CC(O)COc3ccc(C)cc3Cl)CC2)c(Cl)c1` (configuration not stated), the inhibition is reported as 93.5% (active). In the case of `CC(=O)c1ccc(S(=O)(=O)N2CCN(C(=O)/C=C/c3ccc4ccccc4n3)CC2)cc1`, the inhibition is reported as 60% (inactive). For `Cc1ccc(-n2ncc3c2ncn2nc(-c4ccco4)nc32)c(C)c1`, the inhibition was 105% (active). For `O=C(C(Cc1ccccc1)n1cccc1)N1CCN(C2CCCCC2)CC1` (configuration not stated), the inhibition was 72.6% (active). In the case of `CC1(C)C=C2[C@H]3CC[C@@H]4[C@@]5(C)CCC(=O)C(C)(C)[C@@H]5CC[C@@]4(C)[C@]3(C)CC[C@@]2(C(=O)O)CC1`, the inhibition is reported as 95% (active). In the case of `COc1cc(/C=C(\C#N)c2nc3c(s2)CC(C)CC3)ccc1O` (configuration not stated), the inhibition is reported as 93.6% (active). In the case of `Cc1cccc(C)c1Nc1c(-c2ccccc2O)nc2ncccn12`, the inhibition is reported as 6.71% (inactive). In the case of `Cc1cc(F)ccc1NC(=O)C(C)n1c2ccccc2c2nc(=O)cc(C)n21` (configuration not stated), the inhibition is reported as -2.79% (inactive). With `O=C(Nc1ccc2c(c1)C(=O)OC2)Nc1cccc2ccccc12` the inhibition was 90.2% (active). For `Cc1cc(NCc2cccnc2)no1`, the inhibition was 3.98% (inactive). In the case of `N#Cc1c(N)n(CCOC(=O)c2ccc(Cl)cc2)c2nc3ccccc3nc12`, the inhibition is reported as -17.1% (inactive). For `O=C(COc1ccc([N+](=O)[O-])cc1Cl)Nn1cnnc1`, the inhibition was -0.23% (inactive). In the case of `Oc1ccc(/C=N/NC2=NCCCCC2)c(O)c1`, the inhibition is reported as -12.1% (inactive). With `CCn1nccc1C(=O)Nc1ccc(Cl)c(Cl)c1` the inhibition was 0.72% (inactive). With `Oc1c(Br)cccc1/C=N/Nc1c(F)c(F)c(F)c(F)c1F` the inhibition was 89.8% (active). In the case of `COC(=O)c1c(C)[nH]c(C(=O)/C=C/c2ccc(Cl)cc2)c1C`, the inhibition is reported as 85% (active). With `Cc1ccc(-c2csc(-c3cc(C)on3)n2)cc1` the inhibition was -14.2% (inactive). For `CC(C)c1ccc(N2CCN(C(=O)c3ccccc3NC(=O)/C=C(\C(=O)O)c3ccccc3)CC2)cc1`, the inhibition was 110% (active). For `CC(C)n1cnc2c(Nc3cccc(Cl)c3)nc(N(CCO)CCCO)nc21`, the inhibition was 61.8% (inactive). With `O=S(=O)(NCCc1csc(-c2ccccc2)n1)c1cccnc1` the inhibition was 10.5% (inactive). With `Cc1nc2ccccc2cc1O` the inhibition was -6.19% (inactive). In the case of `O=C(Nc1n[nH]c(C(F)(F)F)n1)c1cccs1`, the inhibition is reported as 3.43% (inactive). With `COc1cc(/C=N\NC(=O)CNC(=O)c2cccc([N+](=O)[O-])c2)ccc1O` the inhibition was 8.27% (inactive). For `COc1cccc(Nc2nnc(SCC(=O)N3CC(=O)Nc4ccccc43)s2)c1`, the inhibition was -4.27% (inactive). For `CC(OC(=O)c1ccc(NS(=O)(=O)c2ccc3[nH]c(=O)[nH]c3c2)cc1)C(=O)Nc1cccc(Cl)c1Cl` (configuration not stated), the inhibition was -9.73% (inactive). With `O=C(c1cccc2ccccc12)N1CCN(c2ccccc2F)CC1` the inhibition was 91.4% (active). In the case of `O=c1c2ccccc2nc2n1C1(CCCCC1)Cc1ccccc1-2`, the inhibition is reported as -15.6% (inactive). In the case of `COc1ccc(N2C(=O)C3C(C2=O)C(C(=O)c2ccccc2)N2CCCC32)cc1` (configuration not stated), the inhibition is reported as 11.9% (inactive). In the case of `CC(C)(C)NC(=O)NC(=O)COC(=O)CCC1CCCCC1`, the inhibition is reported as 80.2% (active). With `CCOc1ccc(/C(O)=C2\C(=O)C(=O)N(c3ccc(OC)cc3)C2c2ccccc2[N+](=O)[O-])cc1` (configuration not stated) the inhibition was -9.44% (inactive). In the case of `O=C(CSc1nnc2n1CCCN2)c1ccccc1`, the inhibition is reported as -11.1% (inactive). In the case of `Nc1nc(NC(=O)/C=C/c2ccc(F)cc2)nn1-c1ccccc1`, the inhibition is reported as 18.8% (inactive). With `Cc1nnc(SCc2ccc(C(=O)c3ccc(Cl)cc3)o2)n1-c1ccccc1` the inhibition was 24.9% (inactive). With `C/C=N/N(c1ccccc1)c1ccccc1` the inhibition was 12.3% (inactive). In the case of `O=C(Nc1cccnc1Oc1ncnc2cc(Cl)ccc12)c1ccc(F)cc1`, the inhibition is reported as -24.4% (inactive). In the case of `O=C(Nc1cccn(Cc2ccccc2Cl)c1=O)NC1CCCCC1`, the inhibition is reported as 26.3% (inactive). In the case of `Nc1nc(Sc2ncccc2[N+](=O)[O-])n[nH]1`, the inhibition is reported as -14.3% (inactive). For `O=C(NNS(=O)(=O)c1ccccc1C(F)(F)F)c1cc2ncc(C(F)(F)F)cc2s1`, the inhibition was -0.25% (inactive). With `O=C(CNCCC1=CCCCC1)Nc1ccccc1N1CCCCCC1` the inhibition was 72.9% (active). For `O=C(N/N=C/c1c(Cl)[nH]c2ccccc12)c1sc2ccccc2c1Cl`, the inhibition was 44.3% (inactive). With `O=S(=O)(c1ccc(F)cc1)N1CC=C(c2ccccc2)CC1` the inhibition was 5.87% (inactive). With `Cc1ccccc1-c1nnn(CC(=O)c2ccc(S(=O)(=O)N3CCCC3)cc2)n1` the inhibition was 76% (active). In the case of `CCN(CC)C(=O)c1sc(NC(=O)c2ccco2)c(C#N)c1C`, the inhibition is reported as -5.34% (inactive). With `O=C1N(c2ccccc2)C(=Nc2ccccc2)SC12CC2` the inhibition was -17.1% (inactive). With `O=C(NC1(C(F)(F)F)NC(=O)N(C2CCCCC2)C1=O)c1ccco1` (configuration not stated) the inhibition was 9.81% (inactive). With `Cc1cc(C)cc(OCc2nnc(SCC(=O)Nc3ccccc3)o2)c1` the inhibition was 91.5% (active). In the case of `CCOC(=O)c1c(NC(=O)CNC2CCCc3ccccc32)sc(C(N)=O)c1C` (configuration not stated), the inhibition is reported as 95.9% (active). With `COc1cccc(-c2nnc(NC(=O)c3ccc(S(=O)(=O)N(CC(C)C)CC(C)C)cc3)o2)c1` the inhibition was 108% (active). For `O=C(Nc1nnc(Cc2ccc(Cl)cc2)s1)c1ccncc1`, the inhibition was 2.85% (inactive). With `CC(NC(=O)C(=O)Nc1nccs1)c1ccccc1` (configuration not stated) the inhibition was 24.1% (inactive). For `Cn1c(S(=O)(=O)O)nc2ccccc21`, the inhibition was 10.4% (inactive). For `C/C(CC(C)C)=N\Oc1nc(C)cc(C)n1`, the inhibition was -11.9% (inactive). For `O=C(Nc1ccc(Cl)cc1)Nc1ccc(Oc2cccnc2)nc1`, the inhibition was 15.6% (inactive). In the case of `CCOC(=O)c1cn[nH]c1NC(=S)Nc1ccccc1`, the inhibition is reported as -6.82% (inactive). For `Cc1nc(C(=O)Nc2ccc(Cl)cc2)sc1C1(C)CC(c2ccccc2)=NO1` (configuration not stated), the inhibition was 19.7% (inactive). With `Cc1ccc(C(=O)C[n+]2cc(-c3ccccc3)n3c2CCCCC3)cc1` the inhibition was -15.7% (inactive) and 24.3% (inactive). In the case of `O=C(c1ccc(=O)oc1)N1CCC(C(O)(c2ccccc2)c2ccccc2)CC1`, the inhibition is reported as 18.9% (inactive). For `O=C(CN1CCOCC1)N/N=C/c1ccc(-c2ccc(Br)cc2)o1`, the inhibition was 32.5% (inactive). With `Cc1cc(N2CCN(c3ccccc3)CC2)nc(N2CCOCC2)n1` the inhibition was 12% (inactive). In the case of `CCn1c(SCC(=O)Nc2ccc3c(c2)OCCO3)nc2c(c1=O)SC(C)C2` (configuration not stated), the inhibition is reported as 3.73% (inactive). For `Cc1ccc(SCc2c(C(=O)N/N=C/C3CC=CCC3)nnn2-c2nonc2N)cc1` (configuration not stated), the inhibition was 36.4% (inactive). In the case of `O=[N+]([O-])/C=C1\CCCCCN1`, the inhibition is reported as -14.7% (inactive). For `O=C(CN1CCCCC1)Nc1ccccc1Cl`, the inhibition was 10.1% (inactive). For `C(=N\Nc1ccc2ccccc2n1)/c1ccc2c(c1)OCO2`, the inhibition was 71% (active). In the case of `CC(=O)NC(CC(=O)Nc1nccs1)c1ccccc1` (configuration not stated), the inhibition is reported as -2.49% (inactive). With `CCOC(=O)c1sc(C)c2c1NC(C)(c1cccc3ccccc13)NC2=O` (configuration not stated) the inhibition was 74.8% (active). With `CC(C)(C)n1nnnc1C(c1ccc(F)cc1)N1CCN(Cc2ccc3c(c2)OCO3)CC1` (configuration not stated) the inhibition was 16.3% (inactive). For `C#CCO[C@@H]1C[C@H](n2cnc3c(=O)[nH]c(NC(=O)C(C)C)nc32)O[C@@H]1CO`, the inhibition was -12.9% (inactive). In the case of `COCCn1c(SCC(=O)Nc2cc(OC)ccc2OC)nc2c(c1=O)SC(C)C2` (configuration not stated), the inhibition is reported as -5.89% (inactive). With `Cc1nn(Cc2ccc(Cl)cc2)c(Cl)c1/C=N/NC(=O)c1cccnc1` the inhibition was -12.2% (inactive). In the case of `CC(C)NC(=O)NNc1c(Cl)cncc1Cl`, the inhibition is reported as 5.99% (inactive). With `CCOC(=O)c1c(C)nn(-c2ncccc2NC(=O)CCC(=O)O)c1C` the inhibition was 15.2% (inactive). In the case of `C[n+]1ccccc1C1CCCC/C1=N\Nc1ccc([N+](=O)[O-])cc1[N+](=O)[O-]` (configuration not stated), the inhibition is reported as 8.15% (inactive). With `CCCc1nc2ccccc2c(C(=O)OCc2nnc(-c3cc(OC)c(OC)c(OC)c3)o2)c1CC` the inhibition was 58% (inactive). With `COC(=O)c1ccccc1N=Nc1c(C)[nH][nH]c1=O` the inhibition was 14.2% (inactive). For `COc1cc(C2CC(=O)c3cnc(NC(C)=O)nc3C2)cc(OC)c1OC` (configuration not stated), the inhibition was 30.2% (inactive). For `CCOC(=O)c1cc(NC(=O)c2ccc(Cl)cc2)c(=O)oc1-c1ccccc1`, the inhibition was 77.2% (active). In the case of `Fc1cccc2ncnc(OCc3ccccc3)c12`, the inhibition is reported as -2.5% (inactive). In the case of `CCOC(=O)N/N=C1\CC(C)S(=O)(=O)c2ccc(Cl)cc21` (configuration not stated), the inhibition is reported as -26.8% (inactive). In the case of `c1ccc(CSc2nnc(-c3ccco3)c(-c3ccco3)n2)cc1`, the inhibition is reported as -37.2% (inactive). With `CC(C)(C)C(=O)c1cnc(Nc2ccccc2)s1` the inhibition was 4% (inactive). For `O=C(CNC(c1ccccc1)c1ccccc1)Nc1ccc(F)cc1`, the inhibition was 23.2% (inactive). For `O=C(Nc1ccccc1Cl)c1ccc2nsnc2c1`, the inhibition was -20.7% (inactive). For `CCOc1ccc(Cn2c(SCCCCC#N)nc3c2c(=O)n(C)c(=O)n3C)cc1OCC`, the inhibition was 17.3% (inactive). For `Cn1c(SCC(=O)c2ccc(F)cc2)nnc1-c1ccccn1`, the inhibition was 6.32% (inactive). In the case of `CCOc1ccc(-c2nc(N)ncc2-c2ccccc2OC)c(O)c1`, the inhibition is reported as 16.1% (inactive). For `CCOC(=O)CSc1nccc(N(C)C)c1C#N`, the inhibition was 74% (active). For `CCCC(=O)Nc1ccc(Cl)c(NC(=O)c2ccc(Br)o2)c1`, the inhibition was 40.2% (inactive).

Reference: PubChem BioAssay AID2732 (Emory University Molecular Libraries Screening Center, 2010)
